Active and inactive are the calls of the source.

Test [1] is described as follows: small molecules captured by biotinylated probe aFSTL3 – biochemical, small-molecule microarray, fluorescence 635/667, stem cell growth factor project, primary screen (AID 1064).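 Note: measures binding of the biotinylated anti-FSTL3 antibody to printed compounds.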 The following applies: higher = more signal.
A short description of test [2]: binders from COS7 lysate, DM2A8 probe, primary screen, torsin A project, cell lysate, small-molecule microarray, fluorescence 635/667 (AID 1065). The conditions noted are these: higher = more signal, COS7 lysate expressing mutant human TOR1A.
Test [3] in a line: small molecules captured by biotinylated probe aFGF2 – biochemical, small-molecule microarray, fluorescence 635/667, stem cell growth factor project, primary screen (AID 1067).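 Note: measures binding of biotinylated aFGF2 protein to printed compounds on slides; z-score merges feature fluorescence and signal-to-noise across triplicate slides.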 The conditions noted are these: higher = more signal.
A short description of test [4]: small molecules captured by biotinylated probe aFGF10 – biochemical, small-molecule microarray, fluorescence 635/667, stem cell growth factor project, primary screen (AID 1071).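 Note: score merges 667 nm spot intensity and signal to noise from triplicate slides.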 The following applies: higher = more signal.
The target in test [5] is Neurogenic locus notch homolog protein 2 (Homo sapiens) (UniProt Q04721). Briefly: small molecules binding Notch2 protein – biochemical, small-molecule microarray, 635 nm fluorescence, stem cell growth factors, primary screen (AID 1073). The following applies: higher = more signal.
The target of test [6] is Pro-neuregulin-1, membrane-bound isoform (Homo sapiens) (UniProt Q02297). The test can be described thus: small molecules binding neuregulin-1 protein – biochemical, small-molecule microarray, fluorescence 635/667, psychiatric disease protein project, primary screen (AID 1075).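 Note: score combines 667 nm spot fluorescence with signal to noise.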 The conditions noted are these: NRG1 binding, 635 nm fluorescence, higher = more signal.
Test [7] relates to Neuregulin-1 EGF-like domain. The test can be described thus: small molecules binding NRG1 EGF domain – biochemical, small-molecule microarray, 635 nm fluorescence, primary screen (AID 1081).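 Note: binding of the protein to compounds printed on small-molecule microarray slides.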 The conditions noted are these: higher = more signal.
A short description of test [8]: FRG1 expression reporter modulators in myotubes – cell-based, C2C12 myotubes, firefly/Renilla luciferase, luminescence, FRG1 inhibition for FSHD, primary screen (AID 1084). The conditions noted are these: FRG1 promoter luciferase, higher = more signal, called active from +8 up or from −8 down.
The nature of test [9]: small molecules captured by biotinylated probe aFST – biochemical, small-molecule microarray, fluorescence 635/667, stem cell growth factor project, primary screen (AID 1086).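 Note: score merges 667 nm fluorescence with signal-to-noise of each printed compound spot.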 The following applies: higher = more signal.
The nature of test [10]: binders of probe aHhip on microarray, primary screen, stem cell growth factor project, biochemical, small-molecule microarray, fluorescence 635/667 (AID 1087).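 Note: score merges spot fluorescence at 667nm with spot signal to noise ratio.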 The following applies: higher = more signal.
Test [11] deals with PRMT1 (protein arginine N-methyltransferase 1). Briefly: small molecules binding arginine methyltransferase PRMT1 – biochemical, small-molecule microarray, 635 nm fluorescence, primary screen (AID 1088).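 Note: binding of Prmt1 protein to compounds spotted on small-molecule microarray slides.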 The following applies: higher = more signal.
Test [12] in a line: growth effects on S. cerevisiae YJM789 – YJM789 clinical isolate, OD600, 24 h, basal, primary screen (AID 1089).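 Note: growth of clinical yeast isolate S. cerevisiae YJM 789 seeded 1000 cells per well; test concentration not given here.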 The conditions noted are these: higher = more signal, called active from +8 up or from −8 down.
The nature of test [13]: S. pombe growth modifiers, basal conditions – strain 972, OD600, 24 h, no modulator, primary screen (AID 1090).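 Note: basal condition with compound alone and no growth modifier present; test concentration not given here.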 The conditions noted are these: S. pombe 972 growth, higher = more signal, called active from +8 up or from −8 down.
Test [14] can be described thus: budding yeast growth modifiers under rapamycin – strain BY4716, OD600, 96 h, primary screen (AID 1091). Note: test concentration not given here. The conditions noted are these: S. cerevisiae BY4716 + rapamycin, higher = more signal, called active from +8 up or from −8 down.
The target in test [15] is Torsin-1A-interacting protein 2 (Homo sapiens) (UniProt Q8NFQ8). Briefly: small molecules binding lysate-expressed LULL1 – cell lysate, human LULL1 lysate, 635/667 nm fluorescence, primary screen (AID 1092).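 Note: probe is lysate of COS7 cells overexpressing human LULL1; score merges per-feature 667 nm fluorescence with signal-to-noise.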 The following applies: small-molecule microarray, hLULL1 lysate binding, 635 nm fluorescence; higher = more signal.
The nature of test [16]: optical density change of DRC41 E. coli – strain DRC41, OD650, 24 h, E. coli filamentation project, primary screen (AID 1093).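 Note: MC1000 strain lacking acrAB efflux and sulA so SOS filamentation is blocked; test concentration not given here.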 The following applies: E. coli DRC41 growth, higher = more signal, called active from +8 up or from −8 down.
Test [17] can be described thus: probe aLefty2 binding to arrayed compounds – biochemical, biotinylated probe, 635/667 nm fluorescence, primary screen (AID 1094).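 Note: score merges spot fluorescence near 667 nm with spot signal-to-noise ratio.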 The conditions noted are these: small-molecule microarray, higher = more signal.
Test [18] has as its system Noggin (protein binding on small-molecule microarray). The test can be described thus: small molecules binding Noggin protein – biochemical, 635/667 nm fluorescence, primary screen (AID 1095).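 Note: score merges 667 nm feature fluorescence with signal to noise over triplicate slides.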 The following applies: 635 nm fluorescence, higher = more signal.
In test [19] the target is Neurogenic locus notch homolog protein 3 (Homo sapiens) (UniProt Q9UM47). The test can be described thus: small molecules binding NOTCH3 protein – biochemical, 635/667 nm fluorescence, primary screen (AID 1096). The conditions noted are these: small-molecule microarray, 635 nm fluorescence, higher = more signal.
Test [20] can be described thus: probe aEGFR binding to arrayed compounds – biochemical, biotinylated probe, 635/667 nm fluorescence, primary screen (AID 1097).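 Note: probe is a biotinylated anti-EGFR antibody binding compounds printed on slides; score combines fluorescence near 667 nm and signal to noise of each spot.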 The following applies: small-molecule microarray, higher = more signal.

Sequence of Neurogenic locus notch homolog protein 2 (Homo sapiens) (Q04721 whole entry, looked up, canonical isoform): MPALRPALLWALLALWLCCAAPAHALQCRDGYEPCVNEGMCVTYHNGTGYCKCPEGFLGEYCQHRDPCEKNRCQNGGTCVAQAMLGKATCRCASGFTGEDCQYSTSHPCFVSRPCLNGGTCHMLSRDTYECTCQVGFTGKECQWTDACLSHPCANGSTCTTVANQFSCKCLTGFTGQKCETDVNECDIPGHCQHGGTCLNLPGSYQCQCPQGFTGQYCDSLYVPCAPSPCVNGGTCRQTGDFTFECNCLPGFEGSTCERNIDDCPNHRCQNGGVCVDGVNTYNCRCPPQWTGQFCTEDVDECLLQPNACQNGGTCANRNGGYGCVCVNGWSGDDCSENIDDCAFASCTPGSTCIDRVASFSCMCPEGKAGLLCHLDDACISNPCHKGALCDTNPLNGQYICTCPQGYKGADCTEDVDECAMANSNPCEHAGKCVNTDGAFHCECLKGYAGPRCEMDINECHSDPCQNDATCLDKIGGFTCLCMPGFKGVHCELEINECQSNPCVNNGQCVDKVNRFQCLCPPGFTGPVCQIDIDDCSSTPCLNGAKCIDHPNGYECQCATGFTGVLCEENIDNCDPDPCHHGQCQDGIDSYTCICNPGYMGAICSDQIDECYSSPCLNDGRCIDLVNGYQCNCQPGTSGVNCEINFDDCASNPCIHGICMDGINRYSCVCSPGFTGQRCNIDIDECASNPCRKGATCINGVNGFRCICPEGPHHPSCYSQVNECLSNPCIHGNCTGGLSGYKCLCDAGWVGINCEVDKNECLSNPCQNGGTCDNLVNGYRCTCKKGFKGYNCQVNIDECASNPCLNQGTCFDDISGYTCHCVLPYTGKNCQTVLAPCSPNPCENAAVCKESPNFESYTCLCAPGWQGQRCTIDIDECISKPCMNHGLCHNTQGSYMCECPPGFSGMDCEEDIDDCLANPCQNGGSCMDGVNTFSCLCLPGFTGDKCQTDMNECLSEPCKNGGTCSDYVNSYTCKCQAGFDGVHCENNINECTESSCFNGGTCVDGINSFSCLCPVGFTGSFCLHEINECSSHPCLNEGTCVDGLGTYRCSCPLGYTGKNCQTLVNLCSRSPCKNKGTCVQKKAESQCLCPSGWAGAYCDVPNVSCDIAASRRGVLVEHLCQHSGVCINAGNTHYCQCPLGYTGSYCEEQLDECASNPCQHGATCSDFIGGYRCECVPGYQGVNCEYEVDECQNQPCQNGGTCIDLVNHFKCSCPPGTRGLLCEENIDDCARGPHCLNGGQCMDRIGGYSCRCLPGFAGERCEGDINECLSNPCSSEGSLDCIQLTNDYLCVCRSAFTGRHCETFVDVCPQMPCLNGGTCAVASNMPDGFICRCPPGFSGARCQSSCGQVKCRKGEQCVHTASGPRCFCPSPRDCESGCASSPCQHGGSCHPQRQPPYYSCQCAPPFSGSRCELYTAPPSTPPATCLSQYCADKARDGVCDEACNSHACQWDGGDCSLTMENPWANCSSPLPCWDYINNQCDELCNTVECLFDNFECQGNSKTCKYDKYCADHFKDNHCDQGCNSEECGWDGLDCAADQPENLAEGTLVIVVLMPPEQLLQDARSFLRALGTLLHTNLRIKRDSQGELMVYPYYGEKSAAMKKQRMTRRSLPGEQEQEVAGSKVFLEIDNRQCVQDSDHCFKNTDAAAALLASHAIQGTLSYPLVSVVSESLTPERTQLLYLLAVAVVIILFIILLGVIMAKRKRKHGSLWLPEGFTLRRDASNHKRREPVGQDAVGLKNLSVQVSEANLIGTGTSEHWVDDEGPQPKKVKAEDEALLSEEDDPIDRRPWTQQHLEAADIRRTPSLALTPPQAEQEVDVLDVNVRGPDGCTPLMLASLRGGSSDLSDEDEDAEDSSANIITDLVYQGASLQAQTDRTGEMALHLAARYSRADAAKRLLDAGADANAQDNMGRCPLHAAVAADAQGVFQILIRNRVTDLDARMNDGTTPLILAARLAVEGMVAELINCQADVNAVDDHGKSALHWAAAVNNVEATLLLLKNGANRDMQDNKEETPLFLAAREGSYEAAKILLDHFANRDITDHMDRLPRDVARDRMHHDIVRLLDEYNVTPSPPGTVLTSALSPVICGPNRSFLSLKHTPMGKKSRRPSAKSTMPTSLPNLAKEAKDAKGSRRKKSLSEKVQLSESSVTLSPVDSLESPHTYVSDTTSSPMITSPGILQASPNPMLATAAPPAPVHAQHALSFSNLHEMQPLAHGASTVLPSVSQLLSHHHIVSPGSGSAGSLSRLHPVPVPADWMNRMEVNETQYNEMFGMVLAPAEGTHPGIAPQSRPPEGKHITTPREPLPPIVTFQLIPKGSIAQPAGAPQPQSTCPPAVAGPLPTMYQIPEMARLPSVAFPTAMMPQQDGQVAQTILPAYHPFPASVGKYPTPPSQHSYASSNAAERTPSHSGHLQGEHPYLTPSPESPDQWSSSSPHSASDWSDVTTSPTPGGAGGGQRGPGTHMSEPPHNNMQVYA
Sequence of Pro-neuregulin-1, membrane-bound isoform (Homo sapiens) (Q02297 whole entry, looked up, the tested form may be a part, canonical isoform): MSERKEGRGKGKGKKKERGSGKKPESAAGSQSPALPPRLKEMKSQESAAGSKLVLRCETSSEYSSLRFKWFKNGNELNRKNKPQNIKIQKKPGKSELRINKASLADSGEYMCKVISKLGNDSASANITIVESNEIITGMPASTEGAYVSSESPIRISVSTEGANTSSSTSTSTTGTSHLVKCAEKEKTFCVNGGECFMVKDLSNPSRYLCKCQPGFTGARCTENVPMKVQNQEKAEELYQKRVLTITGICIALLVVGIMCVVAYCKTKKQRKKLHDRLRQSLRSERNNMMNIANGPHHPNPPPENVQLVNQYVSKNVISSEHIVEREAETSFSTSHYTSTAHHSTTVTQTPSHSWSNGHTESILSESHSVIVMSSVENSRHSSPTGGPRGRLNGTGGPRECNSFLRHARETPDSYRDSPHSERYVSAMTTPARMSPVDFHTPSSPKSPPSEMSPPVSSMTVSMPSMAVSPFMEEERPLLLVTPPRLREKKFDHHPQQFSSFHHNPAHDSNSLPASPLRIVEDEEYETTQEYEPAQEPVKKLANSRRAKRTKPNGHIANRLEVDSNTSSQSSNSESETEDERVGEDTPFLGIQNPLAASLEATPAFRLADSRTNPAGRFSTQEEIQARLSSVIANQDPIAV
Sequence of Torsin-1A-interacting protein 2 (Homo sapiens) (Q8NFQ8 whole entry, looked up): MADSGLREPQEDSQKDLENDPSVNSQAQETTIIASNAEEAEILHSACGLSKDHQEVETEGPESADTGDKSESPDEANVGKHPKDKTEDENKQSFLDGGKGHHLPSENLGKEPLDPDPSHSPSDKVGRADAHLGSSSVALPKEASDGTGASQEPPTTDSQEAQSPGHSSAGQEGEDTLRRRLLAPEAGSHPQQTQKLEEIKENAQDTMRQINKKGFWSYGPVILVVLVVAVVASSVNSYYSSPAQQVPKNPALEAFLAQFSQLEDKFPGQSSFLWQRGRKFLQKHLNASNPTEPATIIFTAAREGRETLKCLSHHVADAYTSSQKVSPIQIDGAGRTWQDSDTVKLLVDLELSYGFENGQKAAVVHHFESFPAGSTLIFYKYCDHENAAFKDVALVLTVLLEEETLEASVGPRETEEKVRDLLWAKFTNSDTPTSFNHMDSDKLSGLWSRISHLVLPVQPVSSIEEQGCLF

For `C=C[C@H](CO)NS(=O)(=O)c1ccc(Br)cc1`, the composite z-score was -0.42 in test [1]; 0.213 in test [2]; -0.116 in test [3]; 0.243 in test [4]; 0.315 in test [5]; 0.456 in test [6]. Also, the composite z-score is 0.827 in [7]; 0.447 in [9]; 0.257 in test [10]; -0.0224 in test [11]; 0.676 in test [15]; 0.0467 in test [17]. Moreover, the composite z-score in [18] is 0.19; in test [19], -0.342; in [20], -0.0302. Further, the z-score is 0.297 (inactive) in test [8]; 0.198 (inactive) in test [12]; -1.53 (inactive) in test [13]; -0.135 (inactive) in test [14]; 1.29 (inactive) in test [16].

Turning to `O=C1O[C@H](c2ccccc2)[C@H](c2ccccc2)N2[C@H]1[C@@H](C(=O)N1CCCCCCC1)[C@]1(C(=O)Nc3ccc(C#CCCO)cc31)[C@H]2c1ccccc1OCCO`, the composite z-score amounted to 3.95 in test [1]; 2.92 in [2]; 1.08 in test [3]; 1.62 in test [4]; 1.72 in test [5]; 2.85 in test [6]. For the same compound, the composite z-score was determined as 1.37 in test [7]; 3.77 in test [9]; 4.26 in test [10]; 1.55 in test [11]; 5.15 in test [15]; 1.96 in [17]. Further, the composite z-score stood at 2.41 in test [18], 1.01 in test [19] and 1.34 in test [20]. Moreover, the z-score was -0.851 (inactive) in [8]; 2.09 (inactive) in test [12]; -13.6 (active) in test [13]; 4.15 (inactive) in test [14]; 0.689 (inactive) in test [16].

As for `CC1(C)[C@@H]2CC(C(O)C3C=CC4C(=O)N(c5ccccc5)C(=O)C4N3Nc3ccc([N+](=O)[O-])cc3)=C[C@H]1C2` (stereo not given in full), the composite z-score in test [1] was -0.204; in [2], 0.325; in [3], -0.0834; in test [4], 0.873; in test [5], 1.7; in test [6] it was 1.88. The composite z-score in [7] is 1.2; in [9], 0.352; in test [10], -0.0852; in [11], 1.55; in test [15], 3.71; in test [17], 0.109. Besides, the composite z-score was 0.375 in [18], 1.03 in test [19] and 0.184 in test [20]. The z-score in test [8] is -1.08 (inactive); in test [12], -0.0209 (inactive); in test [13], 0.287 (inactive); in test [14], 2.09 (inactive); in test [16] it was -0.692 (inactive).

As for `CO[C@H]1O[C@H](CO)[C@@H](OC(=O)Nc2ccc(Oc3ccccc3)cc2)[C@H](OC(=O)Nc2ccc3c(c2)OCO3)[C@H]1OC(=O)Nc1ccc2c(c1)OCO2`, the composite z-score in test [1] stood at 0.522; in [2], 1.24; in [3], 0.178; in test [4], 1.21; in [5], 1.5; in [6], 1.69. Moreover, the composite z-score is 1.15 in [7]; 0.968 in test [9]; 0.241 in test [10]; 1.53 in test [11]; 2.42 in test [15]; 0.25 in [17]. Further, the composite z-score in test [18] turned out to be 0.39; in [19] it was 1.02; in test [20] it was 0.166. Also, the z-score in [8] was 5.22 (inactive); in test [12], 1.57 (inactive); in test [13], 1.02 (inactive); in [14], 2.07 (inactive); in [16] it was 2 (inactive).

Turning to `[N-]=[N+]=NCc1ccccc1[C@@H]1OC(c2ccc(OCCCO)cc2)=N[C@]1(Cc1ccccc1)C(N)=O`, the composite z-score was 0.0286 in [1]; -0.187 in test [2]; 0.0062 in test [3]; 0.98 in [4]; 1.6 in [5]; 1.99 in test [6]. For the same compound, the composite z-score in [7] is 1.29; in test [9] it was 1.35; in test [10], -0.249; in test [11] it was 1.48; in [15], 3.36; in test [17], 0.227. Also, the figures for the composite z-score in test [18], in [19] and in test [20] were 0.683, 1.06 and 0.154, respectively. For the same compound, the z-score in test [8] is 2.02 (inactive); in test [12], -0.368 (inactive); in [13], -2.27 (inactive); in test [14] it was -0.784 (inactive); in test [16] it was 0.455 (inactive).

These data come from PubChem BioAssay.
